This passage reports Potency results from PubChem BioAssay (NCATS).

Records with an inconclusive call do not appear. Where a call stands in place of a potency, no number is given. Active and inactive are the calls of the source. The call rests on the fitted dose curve; in most records, active means well fitted inhibition curve with a large enough effect; inconclusive means small, poorly fitted or top-dose-only effect; inactive means flat fitted curve, though single readings scatter.

Sequence of Calcium and integrin-binding protein 1 (Homo sapiens) (Q99828 whole entry, looked up): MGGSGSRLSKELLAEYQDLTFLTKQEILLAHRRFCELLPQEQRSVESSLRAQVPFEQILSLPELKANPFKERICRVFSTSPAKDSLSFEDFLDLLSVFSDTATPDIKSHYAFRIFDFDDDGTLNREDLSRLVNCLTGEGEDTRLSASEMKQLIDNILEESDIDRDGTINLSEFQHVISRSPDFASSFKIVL

This experiment has as its target Calcium and integrin-binding protein 1 (Homo sapiens) (UniProt Q99828). Nature of the experiment: Primary qHTS for Identification of Calcium Integrin Binding Protein 1 (CIB1) Competitor (AID 1508620).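 Further: GST tagged CIB1 binding a fluorescein labelled alphaIIb integrin peptide tracer; top concentration of the series differs between compounds.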 Conditions: CIB1-GST / FITC-alphaIIb peptide fluorescence polarization; series mostly up to 114 µM. Summed up: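 Fluorescence polarization competition: CIB1-GST (1 uM final) preincubated with compound 15 min at room temperature, then FITC-labeled alphaIIb peptide (100 nM final) added for another 15 min. Polarization read at Ex 480/Em 540.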
In general terms: qHTS replaces the single test concentration by a dilution series.
For the compound `CC(C)(N)C(=O)Nc1ccc(Cl)cc1C(=O)c1ccc[nH]1`, the Potency result was “inactive”.

`FC(F)(F)c1cc(N2CCN(C(=S)Nc3cc(Cl)ccn3)CC2)cc(C(F)(F)F)c1`: the Potency entry was “inactive”.

As for `O=C1CCCC2=C1C(c1cccc(Cl)c1)N=C(Nc1nc3ccccc3o1)N2` (stereo not given), the Potency result is “inactive”.

For the compound `O=c1c2ccccc2nc2sc(Nc3ccc(Sc4ccccc4)cc3)nn12`, the Potency result is “inactive”.

Regarding `COc1ccc(OC)c(-c2nnc3n2N=C(c2ccccc2OC)CS3)c1`, the Potency result is “inactive”.

Regarding `O=C1c2ccccc2C(=O)N1c1ccccc1O`, the Potency entry was “inactive”.

On to `O=C1CCc2cc(S(=O)(=O)Nc3cccc(-c4ccccc4)c3)ccc2N1`, for which the Potency result is “inactive”.

As to `COc1ccc(C(=O)N(Cc2ccccc2)Cc2ccco2)c(O)c1`, the Potency result is “inactive”.

`CCN(Cc1sccc1C)c1ncnc2ccc(-c3ccc4c(c3)OCO4)cc12`: the Potency entry is “inactive”.

`Cc1cc2c(s1)c1cnn(Cc3ccc(Br)cc3F)c(=O)c1n2C`: the Potency entry is “inactive”.

`Cn1nnnc1Sc1ncnc2scc(-c3cccc(Cl)c3)c12`: the Potency entry is “inactive”.

On to `O=C1c2ccccc2C(=O)N1c1cnc2ccccc2c1`, for which the Potency result is “inactive”.

As to `CCOC(=O)c1ccoc1-c1ccc2ncnc(NCCc3cnc[nH]3)c2c1`, the Potency entry was “inactive”.

With `Fc1ccc(-c2ccc(Nc3nc(-c4ccncc4)nc4ccccc34)cc2F)c(F)c1`, the Potency result is “inactive”.

As for `Cc1ccc(-c2ccc(=O)n(CC(=O)NCCc3ccccc3)n2)cc1`, the Potency result was “inactive”.

As to `COc1ccc(CN(Cc2ccccc2)C(=O)c2ccccc2O)cc1COc1ccc(NC(C)=O)cc1`, the Potency result was “inactive”.

As for `O=S(=O)(c1ccc2c(c1)OCCO2)N1CCN(S(=O)(=O)c2ccco2)CC1`, the Potency result was “inactive”.

In the case of `CC(=O)Nc1sc2c(c1-c1nccs1)CCNC2`, the Potency entry is “inactive”.

In the case of `Cn1ccc2cc(-c3ccc4ncnc(NCc5cccnc5)c4c3)ccc21`, the Potency result is “inactive”.

Take `COCC1CCCN(C(=O)CC(c2ccc3c(c2)OCO3)c2c(O)cc(OC)cc2OC)C1` (stereo not given): the Potency entry is “inactive”.

Regarding `COc1cc(OC)cc(-c2csc(N3CCC(C(N)=O)CC3)n2)c1`, the Potency entry is “inactive”.

As to `Fc1cc(F)cc(Nc2nc(Cl)nc(NC3CCCC3)n2)c1`, the Potency entry was “inactive”.

`O=C(Nc1ccc(-c2nc3ccccc3[nH]2)cc1)c1ccc2ncsc2c1`: the Potency entry is “inactive”.

Turning to `CC(=O)Nc1ccc(OC2=NS(=O)(=O)c3ccccc32)cc1`, the Potency entry is “inactive”.

Regarding `Cc1ccc(S(=O)(=O)N2CCN(c3nc(C#N)nc4ccccc34)CC2)cc1`, the Potency result was “inactive”.

Consider `COc1ccc(C2Nc3ccccc3C(=O)N2Cc2ccccn2)cc1COc1c(C)cccc1C` (stereo not given), for which the Potency result was “inactive”.

In the case of `N#Cc1nc(Nc2cccc([N+](=O)[O-])c2)nc(NC2CCCC2)n1`, the Potency result was “inactive”.

As for `CC(C)(C)OC(=O)NCc1nnc(-c2cc3ccccc3[nH]2)o1`, the Potency result is “inactive”.

As to `COc1ccc(-c2ccc3ncnc(NCc4cccs4)c3c2)cc1`, the Potency result was “inactive”.

On to `Cc1cc(N[S+](=O)([O-])c2ccc(NC(=O)Cc3ccc(F)c(C)c3)cc2)no1`, for which the Potency entry was “inactive”.

`Cc1ccc(NS(=O)(=O)c2cc3c(cc2-c2ccccc2)NC(=O)CO3)cc1C`: the Potency result is “inactive”.

For the compound `CC(=O)Nc1ccccc1OC1=N[S+](=O)([O-])c2ccccc21`, the Potency result is “inactive”.

In the case of `Cc1cc(C)n2ncc(C(=O)NC3CCC(C(C)(C)C)CC3)c2n1` (stereo not given), the Potency result was “inactive”.

`O=C(CCCCSc1nnc(-c2cccc3ccccc23)o1)Oc1ccc(F)cc1`: the Potency entry is “inactive”.

In the case of `Cc1cc2c(s1)c1cnn(Cc3cc(F)cc(F)c3)c(=O)c1n2C`, the Potency result is “inactive”.

Take `Oc1cc(-c2ccc(N3CCCCC3)nc2)cc2cccnc12`: the Potency entry was “inactive”.

Turning to `Cc1cc(N[S+](=O)([O-])c2ccc(NC(=O)Cc3ccc(F)c(C(F)(F)F)c3)cc2)no1`, the Potency result was “inactive”.

On to `COc1cc(O)c(C(CC(=O)N2C[C@H](C)C[C@H](C)C2)c2ccc3c(c2)OCO3)c(OC)c1` (stereo not given in full), for which the Potency result was “inactive”.

On to `Cc1ccc(-c2ccc(=O)n(CC(=O)N(C)CCN(C)C)n2)cc1`, for which the Potency result was “inactive”.

As to `CC(C)c1nc2c(cnn2C)c(=O)n1N`, the Potency result was “inactive”.
